Reference: PubChem BioAssay
Values without a mark were called inactive. Calls of active or inactive are those of the source. Rule as the data show it: active = inhibition above about 36%; inactive = the rest.

These compounds were tested on transactivating tegument protein VP16 (Human herpesvirus 1) (assay: VP16 transactivation reporter inhibitors, counter-screen for SRC2 inhibitor project, cell-based, luminescence, single concentration (AID 652007)). Details: cell-based VP16 transactivation luciferase reporter, at 8.9 µM, hits give high values.
`CCOC(=O)C1(Cc2ccc(Cl)cc2)CCN(C(C)Cc2ccc(O)c(OC)c2)CC1` (stereo not given) gave an inhibition of 15.9%.
`CC(=O)Nc1cccc(-c2cc(NC(C)=O)c3ncc(-c4ccccc4)n3c2)c1` was tested, and the inhibition was -11.4%.
`O=C(c1ccc(S(=O)(=O)Cc2cc(F)ccc2F)c([N+](=O)[O-])c1)N1CCOCC1` gave an inhibition of 5.57%.
With `O=C(CCl)Nc1ccc(C(=O)NCC2COc3ccccc3O2)cc1` (stereo not given) the inhibition was 71.2% (active).
For `CCc1cc(CNC(=O)c2ccc3nc(Cc4ccc(OC)c(OC)c4)oc3c2)on1`, the inhibition was 9.61%.
`COc1ccc(OC)c(NC(=O)COC(=O)CCCN=C2NS(=O)(=O)c3ccccc32)c1` was tested, and the inhibition was -0.67%.
In the case of `O=c1c2ccccc2sn1-c1ccccc1`, the inhibition is reported as -5.09%.
In the case of `CC(C)[C@H](CO)Nc1nc(NCc2ccc(S(N)(=O)=O)cc2)c2ncn(C(C)C)c2n1`, the inhibition is reported as 14.3%.
`O=C(O)CCCCCCCCCCC1CCC(O)C1O` (stereo not given) showed an inhibition of 20.8%.
With `Cc1ccc(S(=O)(=O)C[C@@H]2OC[C@H](C)N2S(=O)(=O)c2ccc(C)cc2)cc1` the inhibition was 1.93%.
Compound `CCN1CCN(C(c2ccc(C(F)(F)F)cc2)c2ccc3cccnc3c2O)CC1` (stereo not given) has an inhibition of -15.7%.
`COc1ccc(CCNC(=S)N2CCC(C(=O)c3ccc(F)cc3)CC2)cc1OC` gave an inhibition of 11.5%.
In the case of `CCS(=O)(=O)c1ncc(Cl)c(C(=O)Nc2ccc(S(=O)(=O)N(C)c3ccccc3)cc2)n1`, the inhibition is reported as 65.2% (active).
In the case of `O=C(NC1=NCCS1)C1COc2ccccc2O1` (stereo not given), the inhibition is reported as 29.5%.
For `Cc1ccc(-n2nc3ccc(N)cc3n2)c(C)c1`, the inhibition was -39.4%.
